Laboratory results from PubChem BioAssay (NCI).
About 79,000 compounds went through this panel and 15% of them were active in at least one assay; those are over-represented in the sample as a whole. A number with no mark means an inactive call. Active and inactive are the calls of the source. No stated cut-off is given here; in the data, active means growth inhibition above about 70%; inactive means the rest.

Test: NCI Yeast Anticancer Drug Screen. Data for the mec2-1 strain (AID 157)
Conditions: S. cerevisiae mec2-1 strain, at 5.0 µM (retest, dose inferred, filed as 0.5), stronger effect = higher value
Procedure, shortened: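 Cells of the genetically defined mec2-1 yeast strain are incubated with test compound. Inhibition of growth is calculated against vehicle-treated controls.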

Q: With `Cc1[nH]nc(C(=O)N(C)C)c1N=NN(C)C` as the compound, how does the growth inhibition read?
A: The growth inhibition was -44%.

Q: With `CSc1c(S(C)=O)c2ccccc2n1C` (stereo not drawn) as the compound, how does the growth inhibition read?
A: Its growth inhibition is 22%.

Q: For `CN(C)c1ccc(C=Nc2cnc3ccccc3c2)cc1`, which growth inhibition is on record?
A: Its growth inhibition is -5%.

Q: For `CCCCCCCCCCCCCCCc1nc(SCC(=O)O)n[nH]1`, which growth inhibition is on record?
A: The growth inhibition was 0%.

Q: For `Cc1ccc(S(=O)(=O)Oc2c([N+](=O)[O-])cc(C)cc2[N+](=O)[O-])cc1`, which growth inhibition is on record?
A: Its growth inhibition is 10%.

Q: For `CCOC(=O)c1c(Cl)nnc(-c2ccccc2)c1-c1ccccc1`, which growth inhibition is on record?
A: Its growth inhibition is 1%.

Q: Which growth inhibition does the source give for `Cc1cc(O)c(C=NC(=S)C(N)=S)c(=O)o1` here?
A: The growth inhibition was 13%.

Q: With `C/C(=N\NC(=S)NC(C)(C)C)c1ccccn1` as the compound, how does the growth inhibition read?
A: The growth inhibition was 13%.

Q: With `S=C(Nc1ccc(Br)c(Cl)c1)SCc1ccc2c(c1)OCO2` as the compound, how does the growth inhibition read?
A: Its growth inhibition is 49%.

Q: With `CC(=O)Nc1ccc(S(=O)(=O)N/N=C/c2cc(I)cc([N+](=O)[O-])c2O)cc1` as the compound, how does the growth inhibition read?
A: Its growth inhibition is 10%.

Q: Which growth inhibition does the source give for `CCCC(O)CNCc1ccc(N(C)C)cc1` (stereo not drawn) here?
A: The growth inhibition was -3%.

Q: With `CC(=O)Nc1nnc(-c2coc3ccccc3c2=O)s1` as the compound, how does the growth inhibition read?
A: The growth inhibition was 4%.

Q: For `COc1ccc(CSC(=S)Nc2ccc(Cl)c(C(F)(F)F)c2)cc1`, which growth inhibition is on record?
A: The growth inhibition was 15%.

Q: Which growth inhibition does the source give for `CC(=O)Sc1ccc(Br)cc1` here?
A: The growth inhibition was 3%.

Q: For `O=C(CNc1cccc(Cl)c1)Nn1c(-c2ccccc2)nc2ccccc2c1=O`, which growth inhibition is on record?
A: Its growth inhibition is -1%.

Q: Which growth inhibition does the source give for `Cc1ccc(S(=O)(=O)c2cc(O)c(O)c3ccc(Br)cc23)cc1` here?
A: Its growth inhibition is 9%.

Q: Which growth inhibition does the source give for `Fc1cccc2c1cc1ccc3cccc4ccc2c1c34` here?
A: Its growth inhibition is 0%.

Q: For `COC1=C(/C(=N/Nc2ccc([N+](=O)[O-])cc2[N+](=O)[O-])c2ccccc2)COC1=O`, which growth inhibition is on record?
A: Its growth inhibition is 0%.

Q: For `CCOC(=O)c1cnccc1CC1(C#N)c2ccccc2C=CN1C(=O)c1ccccc1` (stereo not drawn), which growth inhibition is on record?
A: Its growth inhibition is -2%.

Q: Which growth inhibition does the source give for `CCCCNc1ccc(-c2c(N)nc(N)nc2CC)cc1[N+](=O)[O-]` here?
A: The growth inhibition was -16%.

Q: For `O=C(NC1CCN(Cc2ccccc2)CC1)c1cccc(I)c1`, which growth inhibition is on record?
A: The growth inhibition was 39%.

Q: With `O/N=C1/CC2CCCc3ccc4cccc1c4c32` (stereo not drawn) as the compound, how does the growth inhibition read?
A: Its growth inhibition is -18%.

Q: With `CC(C)c1cc(O)c2c(c1O)C1CC3C(C)(C)CCC[C@]23C(=O)O1` (stereo partly drawn) as the compound, how does the growth inhibition read?
A: Its growth inhibition is 9%.

Same assay, conditions: S. cerevisiae mec2-1 strain, at 50.0 µM (retest, dose inferred, filed as 5.0), stronger effect = higher value

Q: With `Oc1ccccc1N=CC1CCCCC1` as the compound, how does the growth inhibition read?
A: The growth inhibition was -24%.

Q: For `CC(O[Si](c1ccccc1)(c1ccccc1)C(C)(C)C)[C@H](NC(=O)OC(C)(C)C)C(=O)O[Si](c1ccccc1)(c1ccccc1)C(C)(C)C` (stereo partly drawn), which growth inhibition is on record?
A: The growth inhibition was 99% (active).

Q: For `Cn1c(=O)c2c3oc(=O)cc(O)c3c(=O)n3c4ccccc4n(c1=O)c23`, which growth inhibition is on record?
A: The growth inhibition was 69%.

Q: With `CCCCCCCCCCCCCCC(O)C(=O)O` (stereo not drawn) as the compound, how does the growth inhibition read?
A: The growth inhibition was -31%.

Q: With `O=[N+]([O-])c1cc(I)cc(/C=N/NS(=O)(=O)c2ccc(F)cc2)c1O` as the compound, how does the growth inhibition read?
A: The growth inhibition was 31%.

Q: Which growth inhibition does the source give for `CCC/C=C1/OC(=O)C2=C[C@H]3CC[C@]21[C@]1(OC(=O)C2=C1CCC=C2)[C@H]3CCC` here?
A: Its growth inhibition is 97% (active).

Q: For `C=C(CC)C[C@@H]1C[C@]2(C(=O)OC)c3[nH]c4ccccc4c3CCN2C1=O`, which growth inhibition is on record?
A: The growth inhibition was 85% (active).

Q: Which growth inhibition does the source give for `Cc1ccc(N2C(=O)C(Cl)=C(Cl)C2=O)cc1` here?
A: The growth inhibition was 100% (active).

Q: Which growth inhibition does the source give for `COc1cc2c(cc1O)CCCCC2` here?
A: Its growth inhibition is -2%.

Q: For `CC(C)Cc1cc(O)cc2ccccc12`, which growth inhibition is on record?
A: The growth inhibition was 99% (active).

Q: With `CCN(CC)Cc1cc(Nc2c3ccccc3nc3c4ccccc4n(C)c23)ccc1O` as the compound, how does the growth inhibition read?
A: Its growth inhibition is -4%.

Q: With `CC(=O)Nc1ccc(-c2csc(Nc3ccnc4cc(Cl)ccc34)n2)cc1` as the compound, how does the growth inhibition read?
A: The growth inhibition was 46%.

Q: For `NNc1ccccc1F`, which growth inhibition is on record?
A: Its growth inhibition is 97% (active).

Q: For `O=C(O)C1(Cc2ccc3c(c2)CCC3)Cc2ccccc2C1=O` (stereo not drawn), which growth inhibition is on record?
A: Its growth inhibition is -6%.

Q: Which growth inhibition does the source give for `c1cc2cc(Cc3ccc4[nH]ccc4c3)ccc2[nH]1` here?
A: The growth inhibition was 36%.

Q: Which growth inhibition does the source give for `COc1cc(C(c2cc3c(cc2O)OCO3)N2CCOCC2)ccc1O` (stereo not drawn) here?
A: Its growth inhibition is 46%.

Q: With `Cc1c(N)nc(C2CC(=O)N2CC(N)C(N)=O)nc1C(=O)NC(C(=O)NC(C)C(O)C(C)C(=O)NC(C(=O)NCCc1nc(-c2nc(C(=O)NCCNCC(C)O)cs2)cs1)C(C)O)C(OC1OC(CO)C(O)C(O)C1OC1OC(CO)C(O)C(OC(N)=O)C1O)c1cnc[nH]1` (stereo not drawn) as the compound, how does the growth inhibition read?
A: Its growth inhibition is 99% (active).

Q: For `Cc1[nH]nc(C(=O)N(C)C)c1N=NN(C)C`, which growth inhibition is on record?
A: Its growth inhibition is 91% (active).

Q: With `CSc1c(S(C)=O)c2ccccc2n1C` (stereo not drawn) as the compound, how does the growth inhibition read?
A: The growth inhibition was 27%.

Q: With `CN(C)c1ccc(C=Nc2cnc3ccccc3c2)cc1` as the compound, how does the growth inhibition read?
A: Its growth inhibition is -13%.

Q: With `CCCCCCCCCCCCCCCc1nc(SCC(=O)O)n[nH]1` as the compound, how does the growth inhibition read?
A: The growth inhibition was 52%.

Q: Which growth inhibition does the source give for `Cc1ccc(S(=O)(=O)Oc2c([N+](=O)[O-])cc(C)cc2[N+](=O)[O-])cc1` here?
A: Its growth inhibition is 29%.

Q: With `CCOC(=O)c1c(Cl)nnc(-c2ccccc2)c1-c1ccccc1` as the compound, how does the growth inhibition read?
A: Its growth inhibition is 99% (active).

Q: With `Cc1cc(O)c(C=NC(=S)C(N)=S)c(=O)o1` as the compound, how does the growth inhibition read?
A: Its growth inhibition is 42%.

Q: Which growth inhibition does the source give for `C/C(=N\NC(=S)NC(C)(C)C)c1ccccn1` here?
A: The growth inhibition was 99% (active).

Q: Which growth inhibition does the source give for `S=C(Nc1ccc(Br)c(Cl)c1)SCc1ccc2c(c1)OCO2` here?
A: The growth inhibition was 98% (active).

Q: Which growth inhibition does the source give for `CC(=O)Nc1ccc(S(=O)(=O)N/N=C/c2cc(I)cc([N+](=O)[O-])c2O)cc1` here?
A: Its growth inhibition is 81% (active).

Q: For `CCCC(O)CNCc1ccc(N(C)C)cc1` (stereo not drawn), which growth inhibition is on record?
A: The growth inhibition was 6%.

Q: With `CC(=O)Nc1nnc(-c2coc3ccccc3c2=O)s1` as the compound, how does the growth inhibition read?
A: The growth inhibition was 3%.

Q: Which growth inhibition does the source give for `COc1ccc(CSC(=S)Nc2ccc(Cl)c(C(F)(F)F)c2)cc1` here?
A: The growth inhibition was 16%.

Q: With `CC(=O)Sc1ccc(Br)cc1` as the compound, how does the growth inhibition read?
A: Its growth inhibition is 52%.

Q: With `O=C(CNc1cccc(Cl)c1)Nn1c(-c2ccccc2)nc2ccccc2c1=O` as the compound, how does the growth inhibition read?
A: Its growth inhibition is 69%.

Q: With `Cc1ccc(S(=O)(=O)c2cc(O)c(O)c3ccc(Br)cc23)cc1` as the compound, how does the growth inhibition read?
A: The growth inhibition was 98% (active).

Q: Which growth inhibition does the source give for `Fc1cccc2c1cc1ccc3cccc4ccc2c1c34` here?
A: Its growth inhibition is -6%.

Q: For `COC1=C(/C(=N/Nc2ccc([N+](=O)[O-])cc2[N+](=O)[O-])c2ccccc2)COC1=O`, which growth inhibition is on record?
A: The growth inhibition was -4%.

Q: For `CCOC(=O)c1cnccc1CC1(C#N)c2ccccc2C=CN1C(=O)c1ccccc1` (stereo not drawn), which growth inhibition is on record?
A: The growth inhibition was 83% (active).

Q: Which growth inhibition does the source give for `CCCCNc1ccc(-c2c(N)nc(N)nc2CC)cc1[N+](=O)[O-]` here?
A: Its growth inhibition is 2%.

Q: For `O=C(NC1CCN(Cc2ccccc2)CC1)c1cccc(I)c1`, which growth inhibition is on record?
A: Its growth inhibition is 64%.

Q: For `O/N=C1/CC2CCCc3ccc4cccc1c4c32` (stereo not drawn), which growth inhibition is on record?
A: Its growth inhibition is -3%.

Q: Which growth inhibition does the source give for `CC(C)c1cc(O)c2c(c1O)C1CC3C(C)(C)CCC[C@]23C(=O)O1` (stereo partly drawn) here?
A: The growth inhibition was 82% (active).
